# Experimental data published in PubChem BioAssay.
# Biological target: Fibroblast growth factor 2 (Homo sapiens) (UniProt P09038)
# Assay: basic fibroblast growth factor binding to printed compounds – biochemical, small-molecule microarray, 635/667 nm fluorescence, primary screen (AID 1133)
# Details: FGF2, fluorescence 635/667, higher = more signal
# Sequence of Fibroblast growth factor 2 (Homo sapiens) (P09038 whole entry, looked up): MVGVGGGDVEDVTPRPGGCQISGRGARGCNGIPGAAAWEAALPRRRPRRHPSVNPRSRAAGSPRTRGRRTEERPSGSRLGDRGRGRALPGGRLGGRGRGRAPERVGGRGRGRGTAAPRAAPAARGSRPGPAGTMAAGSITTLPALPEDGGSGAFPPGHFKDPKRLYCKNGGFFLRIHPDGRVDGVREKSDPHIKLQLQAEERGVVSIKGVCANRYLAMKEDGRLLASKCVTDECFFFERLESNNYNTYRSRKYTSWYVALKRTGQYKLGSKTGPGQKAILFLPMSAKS
row,SMILES,composite z-score
1,C=CCNC(=O)[C@H]1[C@@H]2C(=O)O[C@@H](c3ccccc3)[C@@H](c3ccccc3)N2[C@@H](c2ccc(OCCO)cc2)[C@]12C(=O)Nc1ccc(C#CCC(C(=O)OC)C(=O)OC)cc12,0.826
2,C=CCN1Cc2ccccc2[C@@H]2OC(c3ccc(OCCCO)cc3)=N[C@]2(CCS(=O)(=O)c2ccccc2)C1=O,1.78
3,C[N+](C)(C)CCCC[C@@H]1NC(=O)[C@H]2C[C@@H](C(=O)NCCCCCCNC(=O)CS)[C@@H](c3ccc(O)cc3)N2C1=O,0.247
4,CC(=O)Nc1cc(Br)ccc1C(=O)NCc1ccccc1,-0.327
5,O=C1C2C=CC(C(O)c3ccc4c(c3)OCO4)N(Nc3ccc([N+](=O)[O-])cc3)C2C(=O)N1c1ccccc1 (configuration not stated),-0.0036
6,COc1ccc(C(O)C2C=CC3C(=O)N(C)C(=O)C3N2N(c2ccccc2)c2ccccc2)c2ccccc12 (configuration not stated),0.392
7,COc1cc2c(cc1O)C=[N+](Cc1cc3c(cc1Br)OCO3)CC2,-0.659

# System: not listed separately
# Assay: JC-1 mitochondrial potential readout, lung cancer cells – cell-based, A549, JC-1 fluorescence, basal, 24 h, 100 nL, profiling panel (AID 1138);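 also: A549 lung adenocarcinoma cells under basal conditions with no added stimulus; test concentration not given here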
# Details: higher = more signal
row,SMILES,z-score
1,CC(C)N1CC=CC23O[C@@H]4C=CCOC(=O)[C@@H]4[C@H]2C(=O)N(CCCCCO)[C@@H]3C1=O (some centres not stated),-0.178
2,[N-]=[N+]=Nc1ccccc1C[C@@]1(C(=O)N2CCCCC2)N=C(c2ccc(OCCCO)cc2)O[C@@H]1c1ccccc1,1.13
3,OCC1C=C(/C=C/c2ccccc2)CN1Cc1ccccc1Br (configuration not stated),0.426
4,C=CC[C@@]1(C(=O)N2CCCCC2)N=C(c2ccc(OCCCO)cc2)O[C@@H]1c1ccccc1N=[N+]=[N-],-0.35
5,CO[C@H]1O[C@H](CO)[C@@H](OC(=O)Nc2ccc(Oc3ccccc3)cc2)[C@H](OC(=O)Nc2ccc3c(c2)OCO3)[C@@H]1OC(=O)Nc1ccc2c(c1)OCO2,-0.216
6,COCCOC(=O)N1C(=O)[C@@]2(c3ccccc31)[C@H](C(=O)N1CCc3cc(OC)c(OC)cc3C1)[C@H]1C(=O)O[C@H](c3ccccc3)[C@H](c3ccccc3)N1[C@@H]2c1ccc(O)cc1,0.674
7,CCCCC(=C=CC[C@@H](O)c1cccc(OCCO)c1)C[C@@H](O)c1ccccn1,0.0206
8,CCOC(=O)C[C@H]1[C@H](OC(=O)c2cc3ccccc3oc2=O)[C@@H](NC(=O)CC(C)C)c2cc(OCCCO)ccc2N1C(=O)c1ccccc1,-0.399
9,CC(C)(C)OC(=O)CC[C@@]1(C(=O)N2CCCCC2)N=C(c2ccc(OCCCO)cc2)O[C@@H]1c1ccccc1,1.09
10,Cc1ccc(S(=O)(=O)N2C[C@@H](C(=O)O)[C@H](Sc3ccccc3)C[C@H]2c2ccccc2)cc1,-0.0335
11,O=C1[C@H]2C=C(Br)[C@H](C[C@@H]2OCCCCCCO)[C@@]12CO2,-0.363
12,COc1ccc(C(=O)Nc2cccc(CN3C(=O)[C@]4(O[C@H](CCn5cc(CCO)nn5)[C@@H]([Si](C)(C)c5ccc(OC)cc5)[C@@H]4C)c4ccccc43)c2)cc1,-1.11
13,C=C[C@H](C)[C@@H](OC(=O)Nc1ccc(SC)cc1)c1ccc(O)c2ccccc12,-1.7
14,COCCOC(=O)N1C(=O)[C@@]2(c3cc(C#CC4(O)CCCCCC4)ccc31)[C@H](C(=O)Nc1nc3ccccc3s1)[C@H]1C(=O)O[C@H](c3ccccc3)[C@H](c3ccccc3)N1[C@@H]2c1ccccc1OCCO,-1.13
15,C=CCC(OC(C)=O)[C@@H]1[C@@H](N(Cc2ccc(-c3ccccc3)cc2)C(=O)Cc2ccc(F)cc2)c2cc(OCCCO)ccc2N1C(=O)c1ccc2ccccc2c1 (some centres not stated),1.73
16,CN(C)CCCC[C@@H]1NC(=O)[C@H]2C[C@@H](C(=O)NCCCCCN)[C@@H](c3cccc(OCCO)c3)N2C1=O,0.129
17,C=CC[C@]1(C(=O)NCc2ccccc2)N=C(c2ccc(OCCCO)cc2)O[C@H]1c1ccccc1CN=[N+]=[N-],1.22
18,O=C(CS)NCCCCCNC(=O)[C@@H]1C[C@@H]2C(=O)NCC(=O)N2[C@@H]1c1ccc(O)cc1,-0.977

row,SMILES,z-score
1,C=CCC(OC(C)=O)[C@@H]1[C@@H](N(Cc2ccc(-c3cccc(C(F)(F)F)c3)o2)C(=O)c2cccc3ccccc23)c2cc(OCCCO)ccc2N1C(=O)Cc1ccc2ccccc2c1 (some centres not stated),-0.65
2,C=CCC(OC(C)=O)[C@@H]1[C@@H](N(Cc2ccc(-c3cccc(C(F)(F)F)c3)o2)C(=O)Cc2ccc(OC)cc2)c2cc(OCCCO)ccc2N1C(=O)c1ccc2ccccc2c1 (some centres not stated),-0.322
3,CC(C)CN1C(=O)[C@@]2(c3ccc([N+](=O)[O-])cc3)CC(=O)N(C3CCCCC3)[C@@H]2c2ccc(CO)cc21,0.766
4,O=C1C2C=CC(C(O)C=Cc3ccc([N+](=O)[O-])cc3)N(n3cnnc3)C2C(=O)N1Cc1ccccc1 (configuration not stated),-0.772
5,O=C1O[C@H](c2ccccc2)[C@H](c2ccccc2)N2[C@H]1[C@@H](C(=O)NC[C@H](O)c1ccccc1)[C@]1(C(=O)Nc3ccc(C#CC4=CCCCC4)cc31)[C@H]2c1ccccc1OCCO,-1.76
6,O=C1NC(=O)C2C1C=CC(C(O)c1ccc(I)cc1)N2Nc1ccc(Cl)cc1Cl (configuration not stated),0.535
7,CC(C)CCC[C@@H](C)[C@H]1CC[C@@]2(C)C3=C(CC[C@]12C)[C@@]1(C)CC[C@H](OC(=O)c2ccc(C(F)(F)F)nc2)C(C)(C)C1CC3 (some centres not stated),0.425
8,CC(C)(C)OC(=O)CC[C@]1(C(=O)NCCN2CCOCC2)COC(c2ccc(OCCCO)cc2)=N1,-0.13
9,CN1C(=O)C2C=CC(C(O)c3ccccc3)N(N3CCCCC3)C2C1=O (configuration not stated),0.0958
10,CC[C@@H]1C=C(C(=O)O)[C@H](c2cccc3ccccc23)N1S(=O)(=O)c1ccc(C)cc1,-0.345
11,C=CCNC(=O)[C@H]1[C@@H]2C(=O)O[C@@H](c3ccccc3)[C@@H](c3ccccc3)N2[C@@H](c2ccc(OCCO)cc2)[C@]12C(=O)Nc1ccc(C#CCC(C(=O)OC)C(=O)OC)cc12,-0.765
12,C=CCN1Cc2ccccc2[C@@H]2OC(c3ccc(OCCCO)cc3)=N[C@]2(CCS(=O)(=O)c2ccccc2)C1=O,1.37
13,C[N+](C)(C)CCCC[C@@H]1NC(=O)[C@H]2C[C@@H](C(=O)NCCCCCCNC(=O)CS)[C@@H](c3ccc(O)cc3)N2C1=O,-0.459
14,CC(=O)Nc1cc(Br)ccc1C(=O)NCc1ccccc1,2.26
15,O=C1C2C=CC(C(O)c3ccc4c(c3)OCO4)N(Nc3ccc([N+](=O)[O-])cc3)C2C(=O)N1c1ccccc1 (configuration not stated),-0.35
16,COc1ccc(C(O)C2C=CC3C(=O)N(C)C(=O)C3N2N(c2ccccc2)c2ccccc2)c2ccccc12 (configuration not stated),0.419
17,COc1cc2c(cc1O)C=[N+](Cc1cc3c(cc1Br)OCO3)CC2,-0.784
